Measured values taken from the supplement of paper PMC12350171.
Structures can show the parent of a compound that is named as a salt.

How the values were obtained:
Details in all cases: 20 µM
[1] = test system: Salmonella enterica typhimurium; assay: growth AUC normalised to DMSO control (fraction of control); higher = less growth inhibition, active = hit call of the paper
Procedure, shortened: (§1)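 Hemin and NAD were added to the medium for Haemophilus parainfluenzae. All pathogens, after two anaerobic passages, were inoculated at a starting OD578 of 0.01 into pre-reduced mGAM plates with 20 μM compound and 1% DMSO under breathable seals, and OD578 was read hourly for 24 h in three biological replicates. AUC of each growth curve was obtained with the trapezoidal rule up to the exponential-to-stationary transition and normalised to DMSO controls from the same plate.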

Shigella flexneri = assay: as above
Procedure, shortened: as §1

Vibrio cholerae = assay: as above
Procedure, shortened: as §1

[2] = test system: Yersinia pseudotuberculosis; assay: as above
Procedure, shortened: as §1

P. vulgatus RND KO = assay: growth AUC normalised to DMSO control (median) (fraction of control); higher = less growth inhibition, active = hit call of the paper
Procedure, shortened: (§2)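 After two overnight anaerobic passages, strains were inoculated at OD578 0.01 into mGAM in 96-well plates containing approved-drug library compounds at 20 μM and 1% DMSO. Growth was followed by reading OD578 hourly for 24 h within an anaerobic incubator. Area under the curve, taken by the trapezoidal rule up to the start of stationary phase, was normalised to same-plate vehicle wells, and the median of three biological replicates is listed.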

P. vulgatus WT = assay: as above
Procedure, shortened: as §2

[3] = test system: S. enterica typhimurium WT; assay: as above
Procedure, shortened: as §2

[4] = test system: S. enterica typhimurium tolC KO; assay: as above
Procedure, shortened: as §2

Measured: growth AUC normalised to DMSO control
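Wherever growth AUC normalised to DMSO control (median) is given: active when median AUC fell below 0.1.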

CCCCC(C)(O)C/C=C/[C@H]1[C@H](O)CC(=O)[C@@H]1CCCCCCC(=O)OC (mixture of isomers) [Misoprostol]
inactive: [1] 1.02 | Shigella flexneri 1.01 | Vibrio cholerae 1.02 | [2] 1.01 | P. vulgatus RND KO 0.996 | P. vulgatus WT 0.992 | [3] 1.01 | [4] 0.991

COc1ccccc1OCC(O)CN1CCN(CC(=O)Nc2c(C)cccc2C)CC1 (centres undefined) [Ranolazine]
inactive: [1] 1 | Shigella flexneri 1 | Vibrio cholerae 1.01 | [2] 1.01 | P. vulgatus RND KO 0.994 | P. vulgatus WT 1 | [3] 0.998 | [4] 0.998

COc1cc(N)c(Cl)cc1C(=O)NC1CCN(Cc2ccccc2)CC1 [Clebopride maleate]
inactive: [1] 0.996 | Shigella flexneri 0.998 | Vibrio cholerae 0.995 | [2] 1 | P. vulgatus RND KO 0.987 | P. vulgatus WT 0.999 | [3] 0.998 | [4] 1
